Laboratory results: PubChem BioAssay AID624173 (National Center for Advancing Translational Sciences (NCATS), 2012)
About 490 (0.12%) of roughly 410,000 compounds were called active. Roughly 1% stayed inconclusive and do not appear here. The entries come from a sample that favours actives as a whole. Values without a mark were called inactive. Calls come from the whole dose curve; as a rule, active = well fitted inhibition curve with a large enough effect; inconclusive = small, poorly fitted or top-dose-only effect; inactive = flat fitted curve, though single readings scatter.

Each compound was assayed against pyruvate kinase (Trypanosoma brucei) (UniProt Q57TT1) (assay: qHTS of Trypanosoma Brucei Inhibitors). Conditions: TbPYK enzyme, Kinase-Glo Plus ATP luminescence, 45 min; series mostly up to 76.8 µM; activity, negative = inhibition: at the top concentration.
Source text: Members of the Trypanosomatidae family of parasitic protozoans cause a spectrum of diseases throughout the tropical and subtropical world. Sleeping sickness, caused by two subspecies of Trypanosoma brucei, is endemic to areas of sub-Saharan Africa, while Chagas' disease, a manifestation of Trypanosoma cruzi infection, is prevalent throughout Central and South America. In addition, many species of Leishmania are responsible for a range of cutaneous and visceral diseases, causing ulcers, destructive lesions and kalaazar, a lethal infection of the viscera. These diseases cause severe public health and economic burdens on populations that are often already caught in a tragic cycle of poverty, poor nutrition and disease. Collectively, parasites of the trypanosomatid family infect 30 million people worldwide (~500 million live in endemic areas), and account for ~130K deaths annually. Existing treatments have developed little in the past 50 years, and suffer from toxicity, poor efficacy and resistance; the goal of this project is to develop lead drugs that will be suitable for entry into pre-clinical trials.
Glycolysis in axenically cultured T. cruzi, representing the intracellular pathogenic stage, is also essential for these parasites. {Engel, 1987} This project aims to discover and optimize selective inhibitors of the glycolytic enzyme pyruvate kinase (PYK) from Trypanosoma brucei, the parasite that causes sleeping sickness. […] Trypanosomatid PYKs show significant differences from their human counterparts including only 47-50% sequence identity and different allosteric and activation properties.{Callens, 1992} To this end, a qHTS was done against the MLSMR to discover inhibitors.
NIH Molecular Libraries Probe Production Network [MLPCN]
NIH Chemical Genomics Center [NCGC]
PI Name: Malcolm Walkinshaw, University of Edinburgh
2 uL of TbPYK/substrate buffer (columns 1-3, 5-48) are dispensed into Greiner white solid bottom 1536-well assay plates; column 4 receives only TEA buffer as 0x TbPYK controls. Compounds are then transferred via Kalypsys pin tool equipped with 1536-pin array (10 nL slotted pins, V&P Scientific, San Diego, CA). Following addition of compound, 2 uL of ADP (130 uM final concentration, all columns) is added to initiate the reaction. The plates are then incubated at room temperature for 45 minutes. Kinase-Glo Plus reagent is added (3 uL) and plates incubated for 10 minutes, before being transferred to a ViewLux high-throughput CCD imager (PerkinElmer) wherein single end-point measurements of luminescence are acquired using a clear filter. All reagents are diluted in an assay buffer consisting of 50 mM TEA (pH 7.2), 100 mM KCl, 10 mM MgCl2, 0.05% BSA and 0.01% Tween-20.
All screening operations will be performed on a fully integrated robotic system (Kalypsys, San Diego, CA) containing one RX-130 and two RX-90 anthropomorphic robotic arms (Staeubli, Duncan, SC). Library plates will be screened starting from the lowest and proceeding to the highest concentration. Vehicle-only plates, with DMSO being pin-transferred to columns 5-48, will be inserted uniformly at the beginning and the end of each library in order to monitor and record any shifts in the background, which can be affected by reagent dispensers or loss in enzyme activity over time. Screening data will be corrected, normalized, and concentration-effect relationships will be derived by using publicly-available curve fitting algorithms developed in-house (http://ncgc.nih.gov/pub/openhts).
% is set by controls: 0 for no effect and ±100 for the full control effect; potency is the fitted concentration of half-maximal effect.
Note: nearly all actives have a fitted effect of over 50% in size.

Row | SMILES | activity, negative = inhibition | Potency
1 | CCC(=O)N1CCc2cc(Br)cc(S(=O)(=O)Nc3ccc(C)cc3C)c21 | 1.76% | 
2 | CC(C)(O)c1ccccc1CC[C@H](SCC1(CC(=O)O)CC1)c1cccc(/C=C/c2ccc3ccc(Cl)cc3n2)c1 | 10.6% | 
3 | CCNc1ncc2nc(CCc3ccccc3)c(=O)n(-c3ccc(OC)cc3)c2n1 | -7.09% | 
4 | O=c1c(-c2cc(F)cc(F)c2)nc2cnc(Oc3ccccc3)nc2n1C[C@H]1CCCO1 | -5.6% | 
5 | CS(=O)(=O)N1CCC2(CC1)CN(Cc1ccccc1)C2 | -1.13% | 
6 | O=C(c1ccco1)N1CCC2(CC1)CCN(c1ncccn1)CC2 | 5.21% | 
7 | COc1ccc(C(=O)N2CCC3(CCCN(C(c4ccccc4)c4ccccc4)C3)CC2)cc1 | -16.4% | 
8 | N#Cc1ccc(CN2CCCC3(CCN(C(=O)c4ccco4)CC3)C2)cc1 | 5.2% | 
9 | Cc1nc2cnc(N3CCNCC3)nc2n(Cc2ccc(F)cc2)c1=O | -7.19% | 
10 | CCOC(=O)C1CCCN(S(=O)(=O)c2cc(-c3cc(C)no3)ccc2OC)C1 (stereo unspecified) | 2.51% | 
11 | CS(=O)(=O)N1CCC[C@@]2(CCN(c3ccncc3)C2)C1 | 0.396% | 
12 | COc1cccc(Cn2c(=O)c(C)nc3cnc(Oc4ccccc4)nc32)c1 | -10.8% | 
13 | Cc1nnc(C(=O)NC(C)(C)c2nc(C(=O)NCc3ccc(F)cc3)c(O)c(=O)n2C)o1 | -4.15% | 
14 | COc1ccc(NC(=O)N2CC3(CCN(C(=O)c4cccn4C)CC3)C2)cc1 | 5.66% | 
15 | CS(=O)(=O)N1CCC2(CCN(c3ccncc3)CC2)CC1 | -6.52% | 
16 | C=C1C(=CC=C2CCC[C@@]3(C)[C@@H]2CC[C@H]3[C@H](C)CCCC(C)C)C[C@@H](O)C[C@@H]1O | -17.6% | 
17 | COc1cccc(Cn2c(=O)c(-c3cc(F)cc(F)c3)nc3cnc(OC)nc32)c1 | -4.11% | 
18 | Cc1cccc([C@H](C)c2cnc[nH]2)c1C | 0% | 
19 | COc1ccc(-c2nc3cnc(Oc4ccccc4)nc3n(Cc3cccs3)c2=O)cc1 | 1.2% | 
20 | COc1ccc(-c2cn(-c3ccc(C)cc3)c(=O)n2CC(=O)Nc2ccc(OC)c(OC)c2)cc1 | 8.82% | 
21 | Cc1c(Cl)cccc1NC(=O)N1CCN(C(=O)c2nsc3ccccc23)CC1 | 10.2% [at 15.4 µM] | 
22 | NC(=O)C(=O)N/N=C/c1ccc([N+](=O)[O-])o1 | 0.18% | 
23 | C[C@H]1C[C@H]2[C@@H]3CCC4=CC(=O)C=C[C@]4(C)[C@@H]3C(=O)C[C@]2(C)[C@@]1(O)C(=O)CO | -4.12% | 

Row | SMILES | activity, negative = inhibition | Potency
24 | CCOC(=O)c1c(NC(=O)CSc2cn(CCNC(=O)c3cccc(C(F)(F)F)c3)c3ccccc23)sc2c1CCC2 | 0.688% | 
25 | S=c1[nH]nc(-c2ccc(Cl)cc2)n1CC1CCCO1 (stereo unspecified) |  | 10 µM (active)
26 | S=c1[nH]nc(-c2cc(-c3ccsc3)n[nH]2)n1-c1ccccc1 |  | 2.82 µM (active)
27 | COc1ccc(C(=O)N2CCC3(CC2)CCN(c2ccccn2)CC3)cc1 |  | inactive
28 | COc1cc([C@@H]2c3cc4c(cc3[C@@H](O[C@@H]3O[C@@H]5CO[C@@H](C)O[C@H]5[C@H](O)[C@H]3O)[C@H]3COC(=O)[C@H]23)OCO4)cc(OC)c1OP(=O)(O)O | 4.69% | 
29 | CC1(C)OC2CC(=O)OC[C@@]23C1CC(=O)[C@]1(C)C3CC[C@@]2(C)C(c3ccoc3)OC(=O)C3O[C@@]321 (stereo partly specified) | 4.76% | 
30 | COc1ccc(CNc2nc(-c3ccc(Cl)cc3)cc(C(F)(F)F)n2)cc1 | 2.22% | 
31 | COc1cc(OC)c(-n2cc(-c3ccc(Cl)cc3)[nH]c2=O)cc1Cl | 1.38% | 
32 | COc1ccc(-n2c(C)csc2=S)cc1 | -1.59% | 
33 | CC(=O)CC(c1ccccc1)C1C(=O)Oc2ccccc2C1=O (stereo unspecified) | -1.9% | 
34 | O=C(c1cc(C(F)(F)F)cc(C(F)(F)F)c1)N1CCC[C@@]2(CCN(c3ccccn3)C2)C1 | 4.4% | 
35 | CC(C)NC(=O)N1CCCC2(CCN(C(=O)c3cccn3C)CC2)C1 | -0.138% | 
36 | O=S(O)CNc1ccc(S(=O)(=O)c2ccc(NCS(=O)O)cc2)cc1 | 9.07% | 
37 | Cc1cn([C@H]2CC(F)[C@@H](CO)O2)c(=O)[nH]c1=O (stereo partly specified) | 5.23% | 
38 | COc1cc2c(cc1OC)CC(=O)N(CCCN(C)C[C@H]1Cc3cc(OC)c(OC)cc31)CC2 | 5.47% | 
39 | O=C(Nc1cccc(F)c1)N1CC[C@@]2(CCCN(C(=O)Oc3ccccc3)C2)C1 | -0.503% | 
40 | O=C(c1cnccn1)N1CCC2(CCN(Cc3cc(C(F)(F)F)cc(C(F)(F)F)c3)CC2)CC1 | 0% | 
41 | CC[C@]1([C@H]2O[C@@H]([C@@H]3O[C@](O)(CO)[C@@H](C)C[C@H]3C)C[C@H]2C)CC[C@@H]([C@]2(C)CC[C@@]3(C[C@@H](O)[C@@H](C)[C@@H]([C@H](C)[C@H](OC)[C@H](C)C(=O)O)O3)O2)O1 | -3.98% | 
42 | C/C=C1\C2C=C(C)CC1(N)c1ccc(=O)[nH]c1C2 (stereo unspecified) | -2.6% | 
43 | CC1N=C(N)OC1c1ccccc1 (stereo unspecified) | 0% [at 157 µM] | 
44 | CC(C)NC(=O)N1CCC2(CC1)CCN(C(=O)c1cccn1C)CC2 | 1.85% | 
45 | COCCn1c(=O)c(-c2cc(F)cc(F)c2)nc2cnc(N3CCNCC3)nc21 | -4.63% | 
46 | CC(=O)OC1C([N+]2(C)CCCCC2)C[C@H]2C3CC[C@H]4C[C@H](OC(C)=O)C([N+]5(C)CCCCC5)CC4(C)C3CCC12C (stereo partly specified) | 2.62% | 
